This passage reports Potency and activity change, negative = cytotoxicity results from PubChem BioAssay (NCATS).

Inconclusive results are not listed. Entries that show only a call come without a potency. Values without a mark were called inactive. Activity calls are given as the source filed them. The call rests on the fitted dose curve; in most records, active means well fitted cell-killing curve with a large enough effect; inconclusive means small, poorly fitted or top-dose-only effect, or effect the other way; inactive means flat fitted curve, though single readings scatter.

One experiment concerns CASKI. The experiment can be described thus: Primary qHTS to identify gynecologic anti-cancer compounds using libraries of approved drugs and bioactive compounds (AID 1345084). Further: nearly all actives have a fitted effect of over 55% in size. As to conditions: Gynecologic cancer cell panel viability, ATPlite luminescence, 48 h; series mostly up to 57.5 µM. An outline of the steps: (§1)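 Cytotoxicity screen measuring ATP content by luciferase luminescence. Each compound is applied at five concentrations for 48 h at 37 C with 5% CO2.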
In the case of `CC(C)c1ccc(NC(=O)C(c2ccccc2)N(C)C(=O)Cc2c[nH]c3ccccc23)cc1` (stereo unspecified), the Potency result was “inactive”.

As for `CCCCC(=O)N(Cc1ccc(-c2ccccc2-c2nn[nH]n2)cc1)C(C(=O)O)C(C)C` (stereo unspecified), the Potency result is “inactive”.

As to `CCCCc1nc(Cl)c(CO)n1Cc1ccc(-c2ccccc2-c2nnn[nH]2)cc1`, the Potency entry was “inactive”.

As for `COc1ccc2c(c1)CN(C(=O)CCN1CCC(Cc3ccccc3)CC1)CCS2`, the Potency entry is “inactive”.

Consider `C=C1C(=O)O[C@@H]2[C@H]1[C@H](O)C[C@]1(C)[C@@H](O)CC=C(C)[C@@H]21`, for which the Potency entry is “inactive”.

Regarding `CCNC(=O)[C@@H]1CCCN1C(=O)[C@H](CCCN=C(N)N)NC(=O)[C@H](CC(C)C)NC(=O)[C@@H](CC(C)C)NC(=O)[C@H](Cc1ccc(O)cc1)NC(=O)[C@H](CO)NC(=O)[C@H](Cc1c[nH]c2ccccc12)NC(=O)[C@H](Cc1cnc[nH]1)NC(=O)[C@@H]1CCC(=O)N1`, the Potency result was “inactive”.

As for `COc1ccc(C2(CNC(=O)[C@](C)(Cc3c[nH]c4ccccc34)NC(=O)Nc3ccc([N+](=O)[O-])cc3)CCCCC2)nc1`, the Potency result was “inactive”.

For the compound `CCN(CC)Cc1cccc(/C=C/c2nc3ccc(F)cc3c(=O)n2-c2ccccc2Cl)n1`, the Potency entry is “inactive”.

For the compound `C=C(C(=O)O)C1CC2=C(C)C(=O)CC2C(C)CC1O` (stereo unspecified), the Potency result was “inactive”.

The subject of another experiment is Es-2. The experiment is described as above. As to conditions: Gynecologic cancer cell panel viability, ATPlite luminescence, 48 h; series mostly up to 57.5 µM. Put shortly: as §1
With `Nc1ccc(N)c([N+](=O)[O-])c1`, the Potency result was “inactive”.

In the case of `CC(C)n1cnc2c(Nc3cccc(Cl)c3)nc(NCCO)nc21`, the Potency entry is “inactive”.

With `COc1ccc(-c2c(C)c(C(=O)NN3CCCCC3)nn2-c2ccc(Cl)cc2Cl)cc1`, the Potency entry is “inactive”.

In the case of `O=C(CC1NCCC[C@H]1O)Cn1cnc2cc(Br)c(Cl)cc2c1=O` (stereo partly specified), the Potency entry was “inactive”.

In the case of `Cc1c(C(=O)NCCCO)cnn1-c1nc(-c2cccc(C(F)(F)F)c2)cs1`, the Potency entry is “inactive”.

As for `COc1cccc(NC[C@@H](O)Cn2c3ccc(Br)cc3c3cc(Br)ccc32)c1`, the Potency result is “inactive”.

As for `C[C@@H](O[C@H]1OCCN(Cc2n[nH]nc2CN(C)C)[C@H]1c1ccc(F)cc1)c1cc(C(F)(F)F)cc(C(F)(F)F)c1`, the Potency entry is “inactive”.

In the case of `CC[C@H](C)[C@H]1O[C@]2(CC[C@@H]1C)C[C@@H]1C[C@@H](C/C=C(\C)[C@@H](O[C@H]3C[C@H](OC)[C@@H](O[C@H]4C[C@H](OC)[C@@H](O)[C@H](C)O4)[C@H](C)O3)[C@@H](C)/C=C/C=C3\CO[C@@H]4[C@H](O)C(C)=C[C@@H](C(=O)O1)[C@]34O)O2`, the Potency entry is “inactive”.

Consider `CCC(=O)Nc1cccc(Oc2nc(Nc3ccc(N4CCN(C)CC4)cc3OC)ncc2Cl)c1`, for which the Potency result is “inactive”.

As for `COc1cc2nc(-c3cc(F)ccc3O)nc(N[C@@H]3CNC[C@H]3C(C)(C)O)c2cc1OC`, the Potency entry was “inactive”.

On to `Cc1cc(CN)cc(C)c1NC(=O)c1ccc(-c2cc(Cl)ccc2Cl)o1`, for which the Potency entry was “inactive”.

In the case of `c1ccc(-c2cnc(Nc3ccc(OCCN4CCCC4)cc3)s2)cc1`, the Potency entry was “inactive”.

With `C=C1C(=O)O[C@@H]2/C=C(/C)CC3C=C(C[C@H](OC(=O)/C(C)=C\C)[C@@H]12)C(=O)O3` (stereo partly specified), the Potency entry is “inactive”.

For `CC1(C)SC2C(NC(=O)[C@H](NC(=O)N3CCNC3=O)c3ccccc3)C(=O)N2C1C(=O)O` (stereo partly specified), the Potency result was “inactive”.

With `CC1(C)SC2C(NC(=O)[C@H](C(=O)O)c3ccsc3)C(=O)N2C1C(=O)O` (stereo partly specified), the Potency result was “inactive”.

On to `COc1ccc(-c2nc(-c3cc(C(F)(F)F)cc(C(F)(F)F)c3)n(Cc3ccc(C(N)=O)cc3)c2-c2ccc(OC)cc2)cc1`, for which the Potency result is “inactive”.

Consider `Fc1ccccc1CNCc1ccc(-c2ccnc3[nH]ccc23)cc1`, for which the Potency entry is “inactive”.

On to `CCCCc1nc(C)c(CC(=S)N(C)C)c(=O)n1Cc1ccc(-c2ccccc2-c2nn[nH]n2)cc1`, for which the Potency result was “inactive”.

For `CO[C@@H]1[C@@H](O[C@H]2O[C@@H](C)[C@H](O[C@@H]3C[C@](C)(O)[C@H](O)[C@@H](C)O3)[C@@H](N(C)C)[C@@H]2O)[C@@H](CC=O)C[C@@H](C)[C@@H](O[C@H]2CC[C@H](N(C)C)[C@H](C)O2)/C=C/C=C/C[C@@H](C)OC(=O)C[C@H]1O`, the Potency result is “inactive”.

On to `CNc1nc(-c2ccc3c(N)n[nH]c3c2)cc(N2CC(C(=O)NC3CCCCC3)CCC2C)n1` (stereo unspecified), for which the Potency result was “inactive”.

Take `CNc1cc(OC)c(C(=O)N[C@@H]2CCN(Cc3ccccc3)[C@@H]2C)cc1Cl`: the Potency result was “inactive”.

For the compound `CN([C@H]1c2cc(OCCCC(F)(F)F)ccc2OC(C)(C)[C@@H]1O)S(C)(=O)=O`, the Potency result is “inactive”.

`CCOC(=O)CCC(=O)O[C@H]1[C@H](O[C@@H]2[C@@H](C)[C@H](O[C@H]3C[C@@](C)(OC)[C@@H](O)[C@H](C)O3)[C@@H](C)C(=O)O[C@H](CC)[C@@](C)(O)[C@H](O)[C@@H](C)C(=O)[C@H](C)CC2(C)O)O[C@H](C)C[C@@H]1N(C)C` (stereo partly specified): the Potency entry was “inactive”.

As for `COc1cc(-c2cc(-c3cccc(O)c3)cnc2N)cc(OC)c1OC`, the Potency result is “inactive”.

Take `C=C1C(=O)O[C@@H]2C[C@@H](C)[C@]34C[C@]5(C(=O)O[C@H]6CC(C)=C([C@H](C)CCCO)[C@H](OC(=O)C(C)CC)[C@H]65)[C@@H](C(C)=C3C[C@@H]12)[C@H]4OC(C)=O` (stereo partly specified): the Potency entry is “inactive”.

On to `C[C@H](NC(=O)C(C)(C)Oc1ccc(C(F)(F)F)cn1)[C@@H](Cc1ccc(Cl)cc1)c1cccc(C#N)c1`, for which the Potency result was “inactive”.

Consider `CN(C)CC(=O)Nc1ccc2[nH]c(=O)c3ccccc3c2c1`, for which the Potency entry is “inactive”.

In the case of `CC(CCC1(O)OC2CC3C4CC=C5CC(O[C@@H]6O[C@H](CO)[C@@H](O[C@@H]7O[C@H](CO)[C@@H](O)[C@H](O)[C@H]7O)[C@H](O)[C@H]6O[C@@H]6O[C@@H](C)[C@H](O)[C@@H](O)[C@H]6O)CCC5(C)C4CCC3(C)C2C1C)CO[C@@H]1O[C@H](CO)[C@@H](O)[C@H](O)[C@H]1O` (stereo partly specified), the activity change, negative = cytotoxicity was 5.5% [at 11.6 µM].

As for `C[C@@H](CN1CCC(n2c(=O)[nH]c3cc(Cl)ccc32)CC1)NC(=O)c1ccc2ccccc2c1`, the Potency result was “inactive”.

`CC(C)c1ccc(NC(=O)C(c2ccccc2)N(C)C(=O)Cc2c[nH]c3ccccc23)cc1` (stereo unspecified): the Potency result was “inactive”.

As for `CCCCC(=O)N(Cc1ccc(-c2ccccc2-c2nn[nH]n2)cc1)C(C(=O)O)C(C)C` (stereo unspecified), the Potency entry was “inactive”.

With `CCCCc1nc(Cl)c(CO)n1Cc1ccc(-c2ccccc2-c2nnn[nH]2)cc1`, the Potency entry was “inactive”.

With `COc1ccc2c(c1)CN(C(=O)CCN1CCC(Cc3ccccc3)CC1)CCS2`, the Potency entry was “inactive”.

With `C=C1C(=O)O[C@@H]2[C@H]1[C@H](O)C[C@]1(C)[C@@H](O)CC=C(C)[C@@H]21`, the Potency entry was “inactive”.

`CCNC(=O)[C@@H]1CCCN1C(=O)[C@H](CCCN=C(N)N)NC(=O)[C@H](CC(C)C)NC(=O)[C@@H](CC(C)C)NC(=O)[C@H](Cc1ccc(O)cc1)NC(=O)[C@H](CO)NC(=O)[C@H](Cc1c[nH]c2ccccc12)NC(=O)[C@H](Cc1cnc[nH]1)NC(=O)[C@@H]1CCC(=O)N1`: the Potency entry is “inactive”.

As to `COc1ccc(C2(CNC(=O)[C@](C)(Cc3c[nH]c4ccccc34)NC(=O)Nc3ccc([N+](=O)[O-])cc3)CCCCC2)nc1`, the Potency result is “inactive”.

Take `CCN(CC)Cc1cccc(/C=C/c2nc3ccc(F)cc3c(=O)n2-c2ccccc2Cl)n1`: the Potency entry was “inactive”.
